Reference: PubChem BioAssay (Tox21)
Where “and” joins values, the source holds several entries; their conditions need not be identical. Equal entries are not always repeated. Inconclusive results are not listed. Where a structure was tested more than once in an assay, its records may differ in their call. Calls of active or inactive are those of the source. Unless noted, the call rests on the fitted dose curve; in most records, active means well fitted curve in the direction sought with a large enough effect in the repeat runs; inconclusive means weak or mixed curves; inactive means no such curve, though single readings can be large; an effect the other way counts as inactive or inconclusive.

Legend:
[1] = qHTS assay for small molecules that induce genotoxicity in human embryonic kidney cells expressing luciferase-tagged ATAD5 (AID 651632); further: nearly all actives have a fitted effect of over 15% in size; further: potency means the concentration at half of the fitted maximal effect
Method in brief: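 Increased luciferase signal from ATAD5-tagged reporter cells indicates DNA-damage-driven ATAD5 induction. HEK293T cells are treated for 16 hr at 37C before detection with Amplite.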

[2] = qHTS assay for small molecule agonists of the p53 signaling pathway - cell viability (AID 651633; calls by dose curve; further: nearly all actives have a fitted effect of over 30% in size; further: potency means the concentration at half of the fitted maximal effect;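 on activity change, negative = cytotoxicity: p53RE-bla HCT reporter cells with a stable beta-lactamase p53 reporter; series mostly up to about 83 µM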)
Method in brief: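 p53RE-bla cells, seeded at 4,000 per well and rested 5 h at 37 C/5% CO2, received compounds in DMSO for 16 h at 37 C. CellTiter-Glo was then added, and luminescence was read after 30 min at room temperature to gauge cytotoxicity.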

[3] = qHTS assay for small molecules that induce genotoxicity in human embryonic kidney cells expressing luciferase-tagged ATAD5 - cell viability (AID 651634; calls by dose curve; further: nearly all actives have a fitted effect of over 25% in size)
Method in brief: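 Cytotoxicity counterscreen in HEK293T cells bearing an ATAD5-luciferase reporter: live-cell protease activity measured by CellTiter-Fluor fluorescence after 15.5 hr compound exposure.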

[4] = qHTS assay for small molecule disruptors of the mitochondrial membrane potential (AID 720635); further: potency means the concentration at half of the fitted maximal effect
Method in brief: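 HepG2 cells (2,000/well) attached overnight at 37C, then took compound for 1 hr at 37C, 5% CO2. Mito-MPS dye was added for 30 min; fluorescence was read at 490/535 nm (monomers) and 540/590 nm (aggregates).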

[5] = qHTS assay to test for compound auto fluorescence at 590 nm (red) in HepG2 cells (AID 720674)
Method in brief: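 Rose Bengal sodium served as the red fluorophore standard. HepG2 monolayers (overnight attachment, MEM with 10% FBS) were exposed to test compounds for 1 hr at 37 C and read at Ex 540/Em 590 nm.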

[6] = qHTS assay to test for compound auto fluorescence at 535 nm (green) in HepG2 cells (AID 720675)
[7] = qHTS assay to test for compound auto fluorescence at 460 nm (blue) in HEK293 cells (AID 720678)
Method in brief: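 Blue-channel (Ex/Em 405/460 nm) intensity measured in HEK293 cultures after overnight compound exposure at 37C; signal expressed relative to triamterene. Cells plated 2,000 per well in 10% dialyzed FBS medium and allowed 4-5 hr to attach.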

[8] = qHTS assay to test for compound auto fluorescence at 535 nm (green) in HEK293 cells (AID 720680)
[9] = qHTS assay to test for compound auto fluorescence at 460 nm (blue) in HEK293 cell free culture (AID 720681)
Method in brief: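 Test compounds were pinned into cell-free culture medium (DMEM with 10% FBS) and fluorescence was read directly at Ex/Em 405/460 nm. Signals were expressed as fluorescence equivalents of triamterene, with DMSO vehicle as control.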

[10] = qHTS assay to test for compound auto fluorescence at 535 nm (green) in HEK293 cell free culture (AID 720682)
Method in brief: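 Green-channel intensity (Ex/Em 485/535 nm) was recorded from compound-treated wells containing only DMEM with 10% FBS. Fluorescein provided the equivalency standard.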

[11] = qHTS assay to test for compound auto fluorescence at 590 nm (red) in HEK293 cell free culture (AID 720683)
Method in brief: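 Tox21 10K library compounds were pinned into cell-free DMEM with 10% FBS and fluorescence was read at excitation 540 nm. Activity is expressed as Rose Bengal sodium equivalency.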

[12] = qHTS assay to test for compound auto fluorescence at 590 nm (red) in HepG2 cell free culture (AID 720684)
Method in brief: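 Red fluorescence (540 nm excitation, 590 nm emission) was measured after compound transfer into cell-free MEM supplemented with 10% FBS. Values are equivalencies against Rose Bengal sodium.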

[13] = qHTS assay to test for compound auto fluorescence at 460 nm (blue) in HepG2 cell free culture (AID 720685)
Method in brief: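 Compound (23 nL) or DMSO pinned into cell-free MEM with 10% FBS; blue fluorescence read at 405/460 nm excitation/emission, expressed as auto-fluorescence equivalency to triamterene.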

[14] = qHTS assay to test for compound auto fluorescence at 535 nm (green) in HepG2 cell free culture (AID 720686)
[15] = qHTS assay to test for compound auto fluorescence at 460 nm (blue) in HepG2 cells (AID 720687)
Method in brief: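 Cells (2,000/well in MEM with 10% FBS) attached overnight at 37 C, then were exposed to compound or DMSO for 1 hr at 37 C, 5% CO2. Fluorescence read at Ex/Em 405/460 nm, expressed as triamterene-equivalent signal.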

[16] = molecular target: Glucocorticoid receptor (Homo sapiens) (UniProt P04150); test: qHTS assay to identify small molecule agonists of the glucocorticoid receptor (GR) signaling pathway (AID 720691; active means well fitted activation curve with a large enough effect in the signal ratio in the repeat runs, not every such curve was filed as active; the % refers to the signal ratio)
Method in brief: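 Agonist mode in a HeLa line carrying a GRE-controlled beta-lactamase reporter. Compounds act for 18 h at 37 C before a 2 h room-temperature FRET substrate step and fluorescence reading.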

[17] = qHTS assay for small molecule disruptors of the mitochondrial membrane potential - cell viability (AID 720634; calls by dose curve;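 further: human HepG2 liver cancer cells; series mostly up to about 83 µM; nearly all actives have a fitted effect of over 20% in size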)
Method in brief: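 After overnight attachment at 37 C, HepG2 cells received compound or DMSO vehicle for 1 hr. Viability is then taken from ATP-driven luminescence following a 30 min room-temperature CellTiter-Glo step.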

[18] = qHTS assay to test for compound auto fluorescence at 590 nm (red) in HEK293 cells (AID 720679)
Method in brief: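 Red-channel autofluorescence (Ex/Em 540/590 nm; Rose Bengal sodium reference) was measured after overnight 37C, 5% CO2 exposure of attached HEK293 cells, 2,000 per well in medium with 10% dialyzed FBS.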

[19] = molecular target: Glucocorticoid receptor (Homo sapiens) (UniProt P04150); test: qHTS assay to identify small molecule antagonists of the glucocorticoid receptor (GR) signaling pathway (AID 720692; active means well fitted inhibition curve with a large enough effect in the signal ratio in the repeat runs, not every such curve was filed as active; the % refers to the signal ratio)
Method in brief: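 Cells plated, rested 4 h at 37 C/5% CO2; compounds in DMSO pin-transferred; dexamethasone added to 5 nM final; 18 h at 37 C; B/G FRET substrate added, 2 h room temperature; fluorescence measured.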
On the % scale 0 is the no-effect control and ±100 the full control effect.

Sequence of Glucocorticoid receptor (Homo sapiens) (P04150 whole entry, looked up): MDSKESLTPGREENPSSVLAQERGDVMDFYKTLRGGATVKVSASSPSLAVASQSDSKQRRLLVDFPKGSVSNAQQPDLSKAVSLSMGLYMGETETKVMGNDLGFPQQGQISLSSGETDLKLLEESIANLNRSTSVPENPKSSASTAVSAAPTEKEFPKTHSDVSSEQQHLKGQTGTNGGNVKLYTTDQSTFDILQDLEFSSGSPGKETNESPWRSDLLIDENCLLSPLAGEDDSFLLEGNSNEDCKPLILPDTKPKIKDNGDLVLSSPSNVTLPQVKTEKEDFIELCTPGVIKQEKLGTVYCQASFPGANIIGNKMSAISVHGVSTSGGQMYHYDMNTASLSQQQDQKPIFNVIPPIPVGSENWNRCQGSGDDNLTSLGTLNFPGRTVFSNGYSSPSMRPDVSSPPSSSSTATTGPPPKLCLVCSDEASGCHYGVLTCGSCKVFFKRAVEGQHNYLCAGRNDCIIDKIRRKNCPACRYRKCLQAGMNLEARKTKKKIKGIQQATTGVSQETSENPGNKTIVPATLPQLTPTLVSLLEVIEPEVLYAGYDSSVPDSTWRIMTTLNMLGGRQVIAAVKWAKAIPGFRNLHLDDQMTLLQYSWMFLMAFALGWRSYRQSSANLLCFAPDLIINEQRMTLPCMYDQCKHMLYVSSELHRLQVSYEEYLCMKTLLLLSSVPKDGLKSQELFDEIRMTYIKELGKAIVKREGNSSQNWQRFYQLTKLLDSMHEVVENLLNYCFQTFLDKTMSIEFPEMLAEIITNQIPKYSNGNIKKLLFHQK

Cc1cc(O)c(C(C)C)cc1Cl
inactive and 4.33 µM (active): Potency [4]
inactive: Potency [1] | Potency [3] | outcome [5] | outcome [6] | Potency [7] | outcome [8] | Potency [9] | outcome [10] | outcome [11] | outcome [12] | Potency [13] | outcome [14] | Potency [15] | Potency [16]
inactive and 54.5 µM (active): Potency [2]

C1COCO1
inactive: Potency [1] | Potency [2] | Potency [3] | Potency [17] | outcome [5] | outcome [6] | outcome [18] | outcome [8] | Potency [9] | outcome [10] | outcome [11] | outcome [12] | Potency [13] | outcome [14] | Potency [15] | Potency [16] | Potency [19]

CCCCC(CC)C(=O)OCCOCCOCCOCCOC(=O)C(CC)CCCC (centres undefined)
inactive: Potency [1] | Potency [2] | Potency [3] | Potency [17] | outcome [5] | outcome [6] | Potency [7] | outcome [18] | outcome [8] | Potency [9] | outcome [10] | outcome [11] | outcome [12] | Potency [13] | outcome [14] | Potency [15] | Potency [16] | Potency [19]

CCOC(=O)c1ccccc1OC
inactive: Potency [1] | Potency [2] | Potency [3] | Potency [17] | outcome [6] | Potency [7] | outcome [18] | outcome [8] | Potency [9] | outcome [10] | outcome [11] | outcome [12] | Potency [13] | outcome [14] | Potency [15]

CC(N)CN (centres undefined)
inactive: Potency [1] | Potency [2] | Potency [3] | outcome [5] | outcome [6] | Potency [7] | outcome [8] | Potency [9] | outcome [10] | outcome [11] | outcome [12] | Potency [13] | outcome [14] | Potency [15] | Potency [16] | Potency [19]

[O]=[Bi]
inactive: activation [1] 1.52% [at 8.08 µM] | activity change, negative = cytotoxicity [2] 9.6% [at 8.08 µM] | activity, negative = cytotoxicity [3] 17.3% [at 8.08 µM] | fluorescence, relative to Rose Bengal [5] -0.152% [at 3.72 µM] | fluorescence, % of fluorescein control [6] 0.162% [at 3.72 µM] | fluorescence, % of triamterene [7] -0.117% [at 3.72 µM] | fluorescence, % of fluorescent control [18] 0.261% [at 3.72 µM] | fluorescence, % of fluorescein [8] -0.0925% [at 3.72 µM] | activity change [10] -0.0025% [at 3.72 µM] | fluorescence, % of fluorescent control [11] -0.241% [at 3.72 µM] | fluorescence, % of Rose Bengal [12] -0.0278% [at 3.72 µM] | fluorescence, % of fluorescent control [13] -0.119% [at 3.72 µM] | fluorescence, % of fluorescein control [14] -0.0086% [at 3.72 µM] | fluorescence, % of fluorescent control [15] -0.0256% [at 3.72 µM] | activation [16] 0.026% [at 6.9 µM]

C=CCOC(=O)/C=C\C(=O)OCC=C
inactive: Potency [1] | Potency [2] | Potency [3] | outcome [5] | outcome [6] | Potency [7] | outcome [8] | Potency [9] | outcome [10] | outcome [12] | Potency [13] | outcome [14] | Potency [15] | Potency [16]

C[C@@H]1C[C@H]2[C@@H]3CCC4=CC(=O)C=C[C@]4(C)[C@@]3(F)[C@@H](O)C[C@]2(C)[C@@]1(O)C(=O)CO
inactive: Potency [1] | Potency [2] | Potency [3] | Potency [17] | outcome [5] | outcome [6] | Potency [7] | outcome [8] | Potency [9] | outcome [10] | outcome [12] | Potency [13] | outcome [14] | Potency [15]

Cc1ccc(/C=N/n2c(-c3ccccc3)csc2=S)cc1
inactive: Potency [1] | Potency [2] | Potency [3] | outcome [5] | outcome [6] | Potency [7] | outcome [18] | outcome [8] | Potency [9] | outcome [10] | outcome [11] | outcome [12] | Potency [13] | outcome [14] | Potency [15] | Potency [16]

C[Si]1(C)O[Si](C)(C)O[Si](C)(C)O1
inactive: Potency [1] | Potency [2] | Potency [3] | Potency [4] | outcome [5] | outcome [6] | outcome [18] | outcome [8] | Potency [9] | outcome [10] | outcome [12] | Potency [13] | outcome [14] | Potency [15]

CC(C)C(OC(=O)c1ccccc1)C(C)(C)COC(=O)c1ccccc1 (centres undefined)
active: Potency [4] 27.3 µM
inactive: Potency [1] | Potency [2] | Potency [3] | outcome [5] | outcome [6] | Potency [7] | outcome [18] | outcome [8] | Potency [9] | outcome [10] | outcome [11] | outcome [12] | Potency [13] | outcome [14] | Potency [15]

CC1CC(O)CC(C)(C)C1 (centres undefined)
inactive: Potency [1] | Potency [2] | Potency [3] | Potency [4] | outcome [5] | outcome [6] | Potency [7] | outcome [18] | outcome [8] | Potency [9] | outcome [10] | outcome [11] | outcome [12] | Potency [13] | outcome [14] | Potency [15] | Potency [16] | Potency [19]

Cc1cnc(C)c(C)n1
inactive: Potency [1] | Potency [2] | Potency [3] | Potency [4] | outcome [5] | outcome [6] | Potency [7] | outcome [8] | outcome [10] | outcome [11] | outcome [12] | Potency [13] | outcome [14] | Potency [15] | Potency [16]

CCN(Cc1cccc(S(=O)(=O)O)c1)c1ccc(C(=C2C=CC(=[N+](CC)Cc3cccc(S(=O)(=O)[O-])c3)C=C2)c2ccccc2)cc1
inactive: Potency [1] | Potency [2] | Potency [3] | Potency [17] | outcome [5] | outcome [6] | Potency [7] | outcome [18] | outcome [8] | Potency [9] | outcome [10] | outcome [12] | Potency [13] | outcome [14] | Potency [15]

OC/C(Br)=C(\Br)CO
inactive: Potency [1] | Potency [2] | Potency [3] | Potency [17] | outcome [5] | outcome [6] | Potency [7] | outcome [8] | outcome [10] | outcome [11] | outcome [12] | Potency [13] | outcome [14] | Potency [15] | Potency [16] | Potency [19]

O=C(CS)OCCOC(=O)CS
active: Potency [1] 30.6 µM
inactive: Potency [2] | Potency [3] | Potency [17] | outcome [5] | outcome [6] | outcome [18] | outcome [8] | Potency [9] | outcome [10] | outcome [12] | Potency [13] | outcome [14] | Potency [15]
